Only a selection was taken, and hits are over-represented in it overall.
ROS inducer – cancer cell ROS induction; 46,000 tested, 2% active; U2OS ROS induction, H2DCF-DA fluorescence; ROS induction (% of piperlongumine), % at 10 µM; AID 624156; in the data active = ROS induction above about 79%, passing the limit was not always enough;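 note: 0% = DMSO vehicle median and 100% = reference compound median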
* hit, by the source's call.

`CCOC(=O)c1cnc2ccc(OCC)cc2c1NCCCN1CCOCC1` gave ROS inducer 52.
COc1cccc(NC(=O)N(C)C[C@H]2OCc3cn(nn3)CCCC(=O)N([C@H](C)CO)C[C@H]2C)c1 was read as ROS inducer -4.
CCOC(=O)c1c(NC(=O)c2nc3ncccn3n2)sc2c1CCC(C)C2 (stereo unspecified) was read as ROS inducer -6.
Screening COc1cccc(NC(=O)CN(C)S(=O)(=O)c2cc(C)ccc2OC)c1 returned ROS inducer -4.
`Cc1ccc(S(=O)(=O)N(C)C[C@@H]2Oc3ccc(NC(=O)CCCCCC(=O)Nc4ccccc4N)cc3C(=O)N([C@@H](C)CO)C[C@@H]2C)cc1` gave ROS inducer 6.
Cc1noc(C)c1NC(=O)Nc1ccc2c(c1)C(=O)N([C@H](C)CO)C[C@H](C)[C@@H](CN(C)Cc1ccc(C(=O)O)cc1)O2 was read as ROS inducer -9.
Cc1noc(C)c1NC(=O)Nc1ccc2c(c1)CC(=O)N([C@H](C)CO)C[C@@H](C)[C@H](CN(C)C(=O)NC1CCCCC1)O2 was read as ROS inducer -3.
For C[C@H](CO)N1C[C@H](C)[C@H](CN(C)S(=O)(=O)c2ccc(F)cc2)Oc2ccc(NC(=O)Nc3ccc(F)cc3)cc2CC1=O the results were ROS inducer -4.
`C[C@@H]1CN([C@@H](C)CO)C(=O)c2cc(NC(=O)Nc3ccc(F)cc3)ccc2O[C@@H]1CN(C)Cc1ccc(-c2ccccc2)cc1` gave ROS inducer 37.
For COC(=O)Cn1ncn2nc(-c3cccs3)cc2c1=O the results were ROS inducer 10.
Cc1noc(C)c1NC(=O)Nc1cccc2c1O[C@@H](CN(C)C(=O)Nc1ccc3c(c1)OCO3)[C@@H](C)CN([C@@H](C)CO)C2=O was read as ROS inducer -4.
`CN(C)CCN(C)Cc1cc([N+](=O)[O-])ccc1O` gave ROS inducer -4.
Cc1nn(-c2ccccc2)nc1C(=O)NC1CCS(=O)(=O)C1 (stereo unspecified) was read as ROS inducer 7.
Screening O=C1O[C@@H](c2ccccc2)[C@@H](c2ccccc2)N2[C@@H](c3ccc(OCCO)cc3)[C@]3(C(=O)Nc4ccc(C#CC5=CCCCC5)cc43)[C@@H](C(=O)O)[C@H]12 returned ROS inducer 159*.
For COc1ccc(C2C(C(N)=O)=C(C)Nc3nc(SCc4ccccc4Cl)nn32)c(OC)c1 (stereo unspecified) the results were ROS inducer -24.
`COc1ccc(CN(C)C[C@H]2Oc3c(NC(=O)NC4CCCCC4)cccc3C(=O)N([C@H](C)CO)C[C@H]2C)cc1` gave ROS inducer 6.
For C[C@H]1CN([C@@H](C)CO)C(=O)c2cc(NC(=O)C3CC3)ccc2O[C@@H]1CN(C)Cc1ccc(C(=O)O)cc1 the results were ROS inducer -3.
For C[C@H]1CN([C@@H](C)CO)C(=O)c2cc(NC(=O)Nc3ccccc3)ccc2O[C@@H]1CN(C)C(=O)NC1CCCCC1 the results were ROS inducer -6.
For CN(C)C(=O)[C@]1(CCS(=O)(=O)c2ccccc2)N=C(c2ccc(OCCCO)cc2)O[C@@H]1c1ccccc1 the results were ROS inducer 95*.
For COCCOC(=O)N1C(=O)[C@@]2(c3ccccc31)[C@H](c1ccc(O)cc1)N1[C@H](c3ccccc3)[C@H](c3ccccc3)OC(=O)[C@H]1[C@@H]2C(=O)NC[C@H](O)c1ccccc1 the results were ROS inducer 10.
`CCOC(=O)c1cnc2ccc(OCC)cc2c1NC(C)CC` (stereo unspecified) gave ROS inducer 42.
`O=C(N/N=C/c1cc(F)ccc1O)c1ccccn1` gave ROS inducer -1.
Screening C[C@@H]1CN([C@H](C)CO)C(=O)Cc2cc(NS(=O)(=O)c3ccc(Cl)cc3)ccc2O[C@@H]1CN(C)Cc1ccc(Oc2ccccc2)cc1 returned ROS inducer 86*.
Cc1cccc(NC(=O)c2ccc(OC(C)C(=O)Nc3ccccc3C(F)(F)F)cc2)c1C (stereo unspecified) was read as ROS inducer -1.
For O=C(O)c1ccccc1C(=O)NCC1CCCO1 (stereo unspecified) the results were ROS inducer 3.
CC(=O)N1CCN(c2ccc([N+](=O)[O-])c(NCc3cccnc3)c2)CC1 was read as ROS inducer 40.
`CCN(CC)CCNc1ccc2nnc(CCNC(=O)c3ccc(C)cc3)n2n1` gave ROS inducer -10.
`C[C@@H]1CCCCO[C@@H](CN(C)Cc2ccncc2)[C@@H](C)CN([C@H](C)CO)C(=O)c2cc(NC(=O)C3CCCCC3)ccc2O1` gave ROS inducer 16.
For CS(=O)(=O)Nc1ccc(S(=O)(=O)NCC2CCCO2)cc1 (stereo unspecified) the results were ROS inducer 96*.
Screening COC(=O)c1sc(C(=O)OC)c2c1OCCO2 returned ROS inducer -4.
`C[C@H]1CN([C@@H](C)CO)C(=O)Cc2cc(NC(=O)C3CCCCC3)ccc2O[C@H]1CN(C)CC1CCCCC1` gave ROS inducer 12.
C=CCNC(=O)[C@@H]1[C@H]2C(=O)O[C@H](c3ccccc3)[C@H](c3ccccc3)N2[C@H](c2ccccc2OCCO)[C@@]12C(=O)N(C(=O)OCCOC)c1ccc(C#Cc3ccc(OC)cc3)cc12 was read as ROS inducer 34.
`COc1cccc(NC(=O)N(C)C[C@@H]2OCc3cn(nn3)CCCC(=O)N([C@H](C)CO)C[C@H]2C)c1` gave ROS inducer 108*.
For Cc1ccc(S(=O)(=O)Nc2ccc3c(c2)C(=O)N([C@@H](C)CO)C[C@H](C)[C@@H](CN(C)Cc2ccc(Oc4ccccc4)cc2)O3)cc1 the results were ROS inducer 110*.
`Cc1nc2ccccc2n1Cc1cccc(Cl)c1` gave ROS inducer -13.
`CCOc1ccccc1OCC(=O)Nc1ccccc1C(=O)O` gave ROS inducer -4.
Screening Cc1cc(/C=C2/SC(=O)N(c3ccccc3)C2=O)c(C)n1-c1cccnc1 returned ROS inducer 46.
For O=C(NC(=O)N1CCOCC1)c1cc(Br)cc(Br)c1 the results were ROS inducer -1.
COC(=O)CCCCCCC(=O)N/N=C/c1ccc(N2CCCC2)cc1 was read as ROS inducer 54.
`COc1ccc(NC(=O)Nc2ccc3c(c2)CC(=O)N([C@@H](C)CO)C[C@H](C)[C@H](CN(C)S(=O)(=O)c2ccc(F)cc2)O3)cc1` gave ROS inducer 97*.
`COCCOC(=O)N1C(=O)[C@@]2(c3cc(C#Cc4ccc(OC)cc4)ccc31)[C@H](c1ccccc1OCCO)N1[C@H](c3ccccc3)[C@H](c3ccccc3)OC(=O)[C@H]1[C@@H]2C(N)=O` gave ROS inducer 74.
Screening CC(=O)Nc1ccc(-c2nnc(SCC(=O)NC3CCCCC3)n2C)cc1 returned ROS inducer 39.
Screening C=CCNC(=O)[C@@H]1[C@H]2C(=O)O[C@H](c3ccccc3)[C@H](c3ccccc3)N2[C@H](c2ccccc2OCCO)[C@@]12C(=O)Nc1ccc(C#Cc3ccc(OC)cc3)cc12 returned ROS inducer 25.
Screening C[C@H](CO)N1C[C@H](C)[C@@H](CN(C)S(=O)(=O)c2cccs2)Oc2ccc(NS(C)(=O)=O)cc2C1=O returned ROS inducer -23.
`Cc1onc(-c2ccccc2)c1-c1csc(Nc2ccccc2Cl)n1` gave ROS inducer 1.
C[C@H](CO)N1C[C@H](C)[C@H](CN(C)C(=O)Nc2ccc3c(c2)OCO3)Oc2c(NS(=O)(=O)c3ccccc3)cccc2C1=O was read as ROS inducer 100*.
Screening COC(=O)c1ccccc1NC(=O)c1c(C)nn(-c2ccccc2)c1-n1cccc1 returned ROS inducer 126*.
C[C@H]1CN([C@@H](C)CO)C(=O)c2cc(NC(=O)Nc3cccc4ccccc34)ccc2O[C@@H]1CN(C)Cc1ccc2c(c1)OCO2 was read as ROS inducer 120*.
Cc1ccc(S(=O)(=O)Nc2ccc3c(c2)C(=O)N([C@@H](C)CO)C[C@H](C)[C@@H](CN(C)C(=O)Nc2ccccc2)O3)cc1 was read as ROS inducer 109*.

Source: PubChem BioAssay (Broad Institute)
